Screening results (PubChem BioAssay)
CD11b adhes inh: inhibitors of human CD11b/CD18 binding to fibrinogen | K562 CD11b/CD18 adhesion to fibrinogen, ATPlite luminescence; Mn2+ added to activate the integrin | inhibition, % at 10 µM | 93,000 tested, 0.54% active | AID 1497;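 active = primary inhibition of 50% or more at 10 µM, then 40% or more on retest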
FAK blocker: blocks human focal adhesion kinase activity; Q05397; biochemical FAK kinase activity assay; inhibition, %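 (tested at 7 µM)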; 97,000 tested, 0.84% active; AID 727;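 note: 0% = DMSO and 100% = reference compound high control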
CD11b adhes enh: CD11b/CD18-fibrinogen binding enhancement | P05107+P11215 | K562 CD11b/CD18 adhesion to fibrinogen, ATPlite luminescence | activation, % at 10 µM | 93,000 tested, 0.07% active | AID 1499;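 active = 10 µM primary screen giving 50% or more activity, confirmed by 40% or more on retest at that dose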
PTK2B oligo ant: Pyk2 (human) oligomerization antagonism | z-score (the deposit names both 25 µM and 10 µM) | 99,000 tested, 0.83% active | Q14289 | Q293 cells, Pyk2 FERM NanoBiT luminescence; stronger effect = lower value;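 active = Z-score of -3 or lower, scaled per plate to the spread of control and sample wells; inactive = z-score above -3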;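 note: negative z-score means lost luminescence so less FERM oligomerization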
FAK inh confirm: FAK (human) inhibition confirmed | shares compounds with FAK blocker | FAK kinase biochemical inhibition assay | inhibition, % at 7 µM | 750 tested, 28% active
* hit, by the source's call; . = no result given. Sampled rows, rich in hits. Any-hit rate of the full collection: about 1.8%. Cut-off read from the data, not from the text of the source, unless noted: active = inhibition above about 19%; inactive = the rest.

SMILES | CD11b adhes inh | FAK blocker | CD11b adhes enh | PTK2B oligo ant | FAK inh confirm
O=P(O)(O)c1ccccc1OCc1ccccc1 | -9 | 84* | -2 | 0.36 | 81*
COc1ccc2c(COC(=O)CNC(=O)C34CC5CC(CC(C5)C3)C4)cc(=O)oc2c1 | -15 | . | 0 | . | .
CN1C(=O)/C(=C/c2ccccc2OCc2ccccc2F)NC1=S | . | 21* | . | 1.5 | 3
O=C(Nc1nc(-c2ccc(S(=O)(=O)N3CCOCC3)cc2)cs1)c1ccccc1 | -3 | -10 | 15 | . | .
Cc1cc(-c2csc(NC(=O)c3ccccc3C(F)(F)F)n2)c(C)n1Cc1ccccc1 | -11 | . | 5 | . | .
CC(C)c1nc2sc3c(=O)n(N)cnc3c2c2c1COC(C)(C)C2 | 3 | . | 6 | . | .
CCn1c(=O)cc(OCC(=O)Nc2ccc(C)cn2)c2ccccc21 | 12 | 2 | -3 | -0.46 | .
O=C(c1ccccc1)c1cn[nH]c1-c1ccccc1O | -2 | 0 | -3 | 0.49 | .
CCc1nc(SCC(=O)NNC(=O)C2CCCCC2)c2ccccc2n1 | . | 36* | . | -0.26 | 20*
Cc1cccn2c(=O)c(C=Nc3ccccc3)c(NCc3ccco3)nc12 | -5 | 24* | -3 | -0.62 | 4
CCOC(=O)c1[nH]c2ccccc2c1NC(=O)Nc1ccc(OC)cc1 | -6 | 0 | 10 | 0.16 | .
COc1ccc(-c2coc3cc4oc(=O)cc(C)c4cc23)cc1F | 25 | 36* | 1 | -0.45 | 23*
Cc1cc(C)n2c(SC/C(O)=C(\C#N)c3nc4ccccc4[nH]3)nnc2n1 | -3 | 22* | 27 | 0.48 | 2
O=C(NC1CCCCC1)C1CC=CCC1C(=O)OCC(Cl)=C(Cl)Cl (stereo not drawn) | . | 0 | . | -0.65 | .
Cc1nc(NCc2ccco2)c2oc3ccccc3c2n1 | -30 | 24* | 3 | -0.05 | 8
O=C(N/N=C/c1ccc2ccccc2c1)c1ccc(COc2ccc3c(c2)CCC3)o1 | . | 33* | . | 0.74 | 24*
O=C1c2ccccc2C(=O)c2c(NCc3cccnc3)cccc21 | . | 28* | . | -0.71 | 11
Cc1c(-c2ccc(Cl)cc2)oc(=O)c2c(N)n(-c3ccccc3)nc12 | 8 | 24* | 8 | -0.38 | 14
O=c1c(O)c(-c2ccc3c(c2)OCO3)oc2ccccc12 | -6 | 20* | 3 | -1.6 | 9
O=C(NCCc1cccs1)C12CN(Cc3ccccc3)CC1C(c1cccc([N+](=O)[O-])c1)=NO2 (stereo not drawn) | 0 | 0 | 5 | . | .
COC(=O)c1c(C)[nH]c(O)c1C=Nc1ccc(C(C)C)cc1 | . | 29* | . | -0.38 | 10
CC(=O)Nc1ccc(OCC(O)Cn2nc(C)c(Br)c2C)cc1 (stereo not drawn) | . | -1 | . | 0.36 | .
COc1ccc(Nc2nnc(SCC(=O)c3cc(C)n(CC4CCCO4)c3C)s2)cc1 (stereo not drawn) | 16 | 0 | 22 | 0.03 | .
O=C1NC(=O)[C@@H]2C3c4ccccc4C=CN3[C@H](C(=O)c3cccs3)[C@H]12 (stereo partly drawn) | -9 | 20* | -3 | . | 12
N=c1n(CCN2CCOCC2)c2ccccc2n1CC(=O)c1ccc(Cl)c(Cl)c1 | 23 | 95* | 1 | 2 | -2
SMILES | CD11b adhes inh | FAK blocker | CD11b adhes enh | PTK2B oligo ant | FAK inh confirm
CCCCCCCC(=O)Nc1ccc(C(=O)N/N=C/c2cccc([N+](=O)[O-])c2)cc1 | -7 | 34* | 62 | -0.86 | 17
COc1cc(S(=O)(=O)N2CCN(c3ccccc3)CC2)ccc1Cl | -12 | -1 | -1 | -2.8 | .
CC(=O)c1sc2nc(C)cc(C)c2c1N | -6 | 20* | 1 | 0.65 | 5
COc1ccc(-c2oc3ncn(CCN4CCOCC4)c(=N)c3c2-c2ccc(OC)cc2)cc1 | 0 | 20* | 1 | -1.4 | 1
CCOc1ccc2nc(NC3=NC(c4ccc(OC)cc4)CC(=O)N3)nc(C)c2c1 (stereo not drawn) | . | 36* | . | 0.34 | 25*
CCCSc1nc(C)c(-c2csc(C(C#N)=C3CCCC3)n2)cc1C#N | 31 | 28* | -5 | -0.36 | 2
COc1ccccc1NC(=O)/C(C#N)=C/c1cc([N+](=O)[O-])ccc1N1CCCC1 | 2 | . | -6 | . | .
Cc1ccc(-c2n[nH]c(=S)n2/N=C/C=C\c2ccccc2[N+](=O)[O-])cc1 | 2 | 29* | -2 | -0.16 | 15
COc1cccc(NC2c3ccccc3C(=O)N2Cc2ccco2)c1 (stereo not drawn) | -11 | 6 | -1 | . | .
Cc1nn(-c2ccccc2)c(Cl)c1/C=C1\N=C(c2ccccc2)OC1=O | . | -1 | . | . | .
O=S(=O)(c1ccc(N2CCCC2)nc1)N1CCOCC1 | 16 | 2 | -6 | -0.48 | .
